Results taken from PubChem BioAssay.
Calls of active or inactive are those of the source.

Key:
[1] = binders of probe aFSTL3 on microarray, primary screen, stem cell growth factor project, biochemical, small-molecule microarray, fluorescence 635/667 (AID 1064); details: higher = more signal;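 note: measures binding of the biotinylated anti-FSTL3 antibody to printed compounds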
[2] = binders from COS7 lysate, DM2A8 probe, primary screen, torsin A project, cell lysate, small-molecule microarray, fluorescence 635/667 (AID 1065); details: higher = more signal, COS7 lysate expressing mutant human TOR1A
[3] = binders of probe aFGF2 on microarray, primary screen, stem cell growth factor project, biochemical, small-molecule microarray, fluorescence 635/667 (AID 1067); details: higher = more signal;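 note: measures binding of biotinylated aFGF2 protein to printed compounds on slides; z-score merges feature fluorescence and signal-to-noise across triplicate slides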
[4] = binders of probe aFGF10 on microarray, primary screen, stem cell growth factor project, biochemical, small-molecule microarray, fluorescence 635/667 (AID 1071); details: higher = more signal;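 note: score merges 667 nm spot intensity and signal to noise from triplicate slides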
[5] = target: Neurogenic locus notch homolog protein 2 (Homo sapiens) (UniProt Q04721); experiment: Notch2 binders on small-molecule microarrays, primary screen, biochemical, small-molecule microarray, 635 nm fluorescence, stem cell growth factors (AID 1073); details: Notch2 binding, higher = more signal
[6] = target: Pro-neuregulin-1, membrane-bound isoform (Homo sapiens) (UniProt Q02297); experiment: NRG1 binders on small-molecule microarrays, primary screen, psychiatric disease protein project, biochemical, small-molecule microarray, fluorescence 635/667 (AID 1075); details: NRG1 binding, 635 nm fluorescence, higher = more signal;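 note: score combines 667 nm spot fluorescence with signal to noise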
Pro-neuregulin-1, membrane-bound isoform (Homo sapiens), sequence (Q02297 whole entry, looked up, the tested form may be a part, canonical isoform): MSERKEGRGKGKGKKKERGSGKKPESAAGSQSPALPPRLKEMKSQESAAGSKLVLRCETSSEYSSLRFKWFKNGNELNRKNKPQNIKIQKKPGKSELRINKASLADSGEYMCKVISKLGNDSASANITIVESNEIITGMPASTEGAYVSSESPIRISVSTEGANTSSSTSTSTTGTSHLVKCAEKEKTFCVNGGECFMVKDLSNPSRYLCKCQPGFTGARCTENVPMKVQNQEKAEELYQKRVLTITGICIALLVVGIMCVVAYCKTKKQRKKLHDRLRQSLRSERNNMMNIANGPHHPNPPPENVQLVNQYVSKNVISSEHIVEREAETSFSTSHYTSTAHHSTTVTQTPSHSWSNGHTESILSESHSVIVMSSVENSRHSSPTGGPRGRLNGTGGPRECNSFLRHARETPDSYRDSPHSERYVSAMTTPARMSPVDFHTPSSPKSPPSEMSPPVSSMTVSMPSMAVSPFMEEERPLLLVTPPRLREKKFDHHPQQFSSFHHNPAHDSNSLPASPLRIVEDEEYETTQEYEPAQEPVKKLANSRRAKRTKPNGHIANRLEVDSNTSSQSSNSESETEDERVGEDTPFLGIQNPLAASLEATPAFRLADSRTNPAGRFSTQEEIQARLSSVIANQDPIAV

[7] = test system: Neuregulin-1 EGF-like domain; experiment: binders of neuregulin-1 EGF-like domain, primary screen, biochemical, small-molecule microarray, 635 nm fluorescence (AID 1081); details: small-molecule microarray binding, higher = more signal;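 note: binding of the protein to compounds printed on small-molecule microarray slides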
[8] = FRG1 promoter luciferase signal modulators, primary screen, FRG1 inhibition for FSHD, cell-based, C2C12 myotubes, firefly/Renilla luciferase, luminescence (AID 1084); details: higher = more signal, called active from +8 up or from −8 down
[9] = binders of probe aFST on microarray, primary screen, stem cell growth factor project, biochemical, small-molecule microarray, fluorescence 635/667 (AID 1086); details: higher = more signal;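 note: score merges 667 nm fluorescence with signal-to-noise of each printed compound spot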
[10] = binders of probe aHhip on microarray, primary screen, stem cell growth factor project, biochemical, small-molecule microarray, fluorescence 635/667 (AID 1087); details: higher = more signal;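 note: score merges spot fluorescence at 667nm with spot signal to noise ratio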
[11] = test system: PRMT1 (protein arginine N-methyltransferase 1); experiment: PRMT1 binders on small-molecule microarrays, primary screen, biochemical, small-molecule microarray, 635 nm fluorescence (AID 1088); details: small-molecule microarray binding, higher = more signal;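 note: binding of Prmt1 protein to compounds spotted on small-molecule microarray slides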
[12] = yeast growth modulation, basal conditions, primary screen, YJM789 clinical isolate, OD600, 24 h (AID 1089);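 note: growth of clinical yeast isolate S. cerevisiae YJM 789 seeded 1000 cells per well; test concentration not given here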; details: S. cerevisiae YJM789 growth, higher = more signal, called active from +8 up or from −8 down
[13] = fission yeast growth modulation, primary screen, strain 972, OD600, 24 h, no modulator (AID 1090);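 note: basal condition with compound alone and no growth modifier present; test concentration not given here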; details: S. pombe 972 growth, higher = more signal, called active from +8 up or from −8 down
[14] = S. cerevisiae growth modulation with rapamycin, primary screen, strain BY4716, OD600, 96 h (AID 1091); details: higher = more signal, called active from +8 up or from −8 down; note: test concentration not given here
[15] = target: Torsin-1A-interacting protein 2 (Homo sapiens) (UniProt Q8NFQ8); experiment: LULL1 binders on small-molecule microarray, primary screen, cell lysate, human LULL1 lysate, 635/667 nm fluorescence (AID 1092); details: hLULL1 lysate binding, 635 nm fluorescence, higher = more signal;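 note: probe is lysate of COS7 cells overexpressing human LULL1; score merges per-feature 667 nm fluorescence with signal-to-noise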
Torsin-1A-interacting protein 2 (Homo sapiens), sequence (Q8NFQ8 whole entry, looked up): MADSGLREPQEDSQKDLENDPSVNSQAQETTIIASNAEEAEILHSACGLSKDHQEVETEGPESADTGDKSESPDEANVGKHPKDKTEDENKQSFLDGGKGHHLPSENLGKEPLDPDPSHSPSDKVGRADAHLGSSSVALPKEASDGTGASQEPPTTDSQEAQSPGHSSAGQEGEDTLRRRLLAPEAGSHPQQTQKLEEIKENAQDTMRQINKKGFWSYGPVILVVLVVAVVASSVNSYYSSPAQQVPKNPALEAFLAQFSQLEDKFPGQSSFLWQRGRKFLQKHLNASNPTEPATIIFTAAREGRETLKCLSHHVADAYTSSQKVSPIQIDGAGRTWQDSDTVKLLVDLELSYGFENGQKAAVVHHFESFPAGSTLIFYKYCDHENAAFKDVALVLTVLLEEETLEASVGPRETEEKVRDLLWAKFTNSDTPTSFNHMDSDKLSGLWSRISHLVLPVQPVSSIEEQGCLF

[16] = E. coli growth modulation, two-sided OD650, primary screen, E. coli filamentation project, strain DRC41, 24 h (AID 1093); details: OD650, 24 h, higher = more signal, called active from +8 up or from −8 down;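 note: MC1000 strain lacking acrAB efflux and sulA so SOS filamentation is blocked; test concentration not given here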
[17] = small-molecule microarray binders of probe aLefty2, primary screen, biochemical, biotinylated probe, 635/667 nm fluorescence (AID 1094); details: higher = more signal;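 note: score merges spot fluorescence near 667 nm with spot signal-to-noise ratio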
[18] = test system: Noggin (protein binding on small-molecule microarray); experiment: Noggin binders on small-molecule microarray, primary screen, biochemical, 635/667 nm fluorescence (AID 1095); details: 635 nm fluorescence, higher = more signal;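 note: score merges 667 nm feature fluorescence with signal to noise over triplicate slides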
[19] = target: Neurogenic locus notch homolog protein 3 (Homo sapiens) (UniProt Q9UM47); experiment: NOTCH3 binders on small-molecule microarray, primary screen, biochemical, 635/667 nm fluorescence (AID 1096); details: NOTCH3 binding, 635 nm fluorescence, higher = more signal
Neurogenic locus notch homolog protein 3 (Homo sapiens), sequence (Q9UM47 whole entry, looked up): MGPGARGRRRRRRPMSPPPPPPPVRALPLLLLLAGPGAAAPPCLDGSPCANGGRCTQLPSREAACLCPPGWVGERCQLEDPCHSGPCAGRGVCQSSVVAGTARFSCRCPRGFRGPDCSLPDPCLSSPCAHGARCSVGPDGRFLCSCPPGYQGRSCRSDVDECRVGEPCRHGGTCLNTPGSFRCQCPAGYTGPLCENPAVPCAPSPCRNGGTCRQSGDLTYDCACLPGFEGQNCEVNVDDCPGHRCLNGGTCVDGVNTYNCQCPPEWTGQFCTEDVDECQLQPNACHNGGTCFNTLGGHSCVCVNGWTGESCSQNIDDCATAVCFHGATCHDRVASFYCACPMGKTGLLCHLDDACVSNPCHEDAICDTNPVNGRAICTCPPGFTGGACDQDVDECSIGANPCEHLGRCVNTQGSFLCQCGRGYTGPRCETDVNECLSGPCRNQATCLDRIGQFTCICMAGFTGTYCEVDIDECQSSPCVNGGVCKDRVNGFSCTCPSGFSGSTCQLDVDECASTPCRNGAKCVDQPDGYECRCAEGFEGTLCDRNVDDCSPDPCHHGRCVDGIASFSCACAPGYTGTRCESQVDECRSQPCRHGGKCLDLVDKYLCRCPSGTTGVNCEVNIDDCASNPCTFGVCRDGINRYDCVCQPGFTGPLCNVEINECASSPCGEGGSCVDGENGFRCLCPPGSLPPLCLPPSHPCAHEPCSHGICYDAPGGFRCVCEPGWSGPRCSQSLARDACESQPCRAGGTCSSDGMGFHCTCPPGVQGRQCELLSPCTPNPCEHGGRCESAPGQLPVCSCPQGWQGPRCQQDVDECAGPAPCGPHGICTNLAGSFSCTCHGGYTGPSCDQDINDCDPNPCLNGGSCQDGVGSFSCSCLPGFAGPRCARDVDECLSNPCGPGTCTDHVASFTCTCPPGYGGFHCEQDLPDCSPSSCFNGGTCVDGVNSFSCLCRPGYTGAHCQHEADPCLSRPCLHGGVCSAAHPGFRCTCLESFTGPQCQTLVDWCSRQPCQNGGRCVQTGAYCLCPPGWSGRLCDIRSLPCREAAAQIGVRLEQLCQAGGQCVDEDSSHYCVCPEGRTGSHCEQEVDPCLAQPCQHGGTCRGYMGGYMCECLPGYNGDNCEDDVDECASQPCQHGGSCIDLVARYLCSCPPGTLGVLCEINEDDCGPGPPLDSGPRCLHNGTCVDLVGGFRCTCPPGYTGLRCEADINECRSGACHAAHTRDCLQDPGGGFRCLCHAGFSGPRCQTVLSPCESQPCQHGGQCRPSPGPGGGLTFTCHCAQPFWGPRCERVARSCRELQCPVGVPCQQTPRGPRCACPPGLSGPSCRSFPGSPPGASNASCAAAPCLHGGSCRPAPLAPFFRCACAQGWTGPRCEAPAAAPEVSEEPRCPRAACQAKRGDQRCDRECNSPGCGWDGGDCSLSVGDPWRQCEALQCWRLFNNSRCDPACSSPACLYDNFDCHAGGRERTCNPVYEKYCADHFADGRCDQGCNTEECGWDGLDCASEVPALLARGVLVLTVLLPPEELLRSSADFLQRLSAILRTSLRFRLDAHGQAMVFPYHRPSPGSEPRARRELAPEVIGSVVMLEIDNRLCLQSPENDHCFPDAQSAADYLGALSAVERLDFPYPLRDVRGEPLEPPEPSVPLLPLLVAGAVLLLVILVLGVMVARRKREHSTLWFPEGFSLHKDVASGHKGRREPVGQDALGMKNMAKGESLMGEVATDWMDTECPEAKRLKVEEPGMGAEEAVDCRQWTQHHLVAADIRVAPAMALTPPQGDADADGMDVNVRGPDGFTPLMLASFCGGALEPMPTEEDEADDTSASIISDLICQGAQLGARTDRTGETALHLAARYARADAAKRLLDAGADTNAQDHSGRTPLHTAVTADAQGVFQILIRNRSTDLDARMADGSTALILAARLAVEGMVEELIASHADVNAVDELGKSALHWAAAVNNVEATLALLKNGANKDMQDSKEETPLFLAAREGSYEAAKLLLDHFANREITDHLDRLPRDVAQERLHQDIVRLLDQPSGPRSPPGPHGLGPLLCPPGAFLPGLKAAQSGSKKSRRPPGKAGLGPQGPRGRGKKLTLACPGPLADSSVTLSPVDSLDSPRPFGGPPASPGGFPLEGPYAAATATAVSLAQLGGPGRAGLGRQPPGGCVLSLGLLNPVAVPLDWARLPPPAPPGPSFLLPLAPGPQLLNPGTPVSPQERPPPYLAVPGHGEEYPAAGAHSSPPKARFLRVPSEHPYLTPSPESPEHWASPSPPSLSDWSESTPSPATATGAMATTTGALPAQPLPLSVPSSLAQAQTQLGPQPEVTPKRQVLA

[20] = small-molecule microarray binders of probe aEGFR, primary screen, biochemical, biotinylated probe, 635/667 nm fluorescence (AID 1097); details: higher = more signal;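 note: probe is a biotinylated anti-EGFR antibody binding compounds printed on slides; score combines fluorescence near 667 nm and signal to noise of each spot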

SMILES | composite z-score [1] | composite z-score [2] | composite z-score [3] | composite z-score [4] | composite z-score [5] | composite z-score [6] | composite z-score [7] | z-score [8] | composite z-score [9] | composite z-score [10] | composite z-score [11] | z-score [12] | z-score [13] | z-score [14] | composite z-score [15] | z-score [16] | composite z-score [17] | composite z-score [18] | composite z-score [19] | composite z-score [20]
CO[C@H]1COC(=O)CC=C[C@H](C)[C@H](OC)COC(=O)[C@@H](C)NC(=O)CC=C[C@@H]1C | -0.57 | 2.19 | -0.246 | -0.225 | -0.755 | -0.468 | 0.659 | 0.484 (inactive) | -0.39 | 0.172 | 1.56 | -1.77 (inactive) | -0.391 (inactive) | -0.735 (inactive) | 0.525 | -0.159 (inactive) | -0.0122 | 1.61 | 0.346 | -0.0313
COC(=O)[C@H](C)NC(=O)CCC1CC(OC(=O)NCc2cccc3ccccc23)CC2(CCCC(COC(=O)NCCOc3ccccc3)O2)O1 (stereo not given in full) | -0.359 | 0.222 | -0.0707 | 0.15 | 0.708 | 1.27 | 1.01 | 0.191 (inactive) | 0.173 | -0.169 | 1.53 | -0.534 (inactive) | -0.231 (inactive) | -0.576 (inactive) | 2.21 | 0.544 (inactive) | -0.208 | 0.11 | 0.377 | -0.145
CC1(C)O[C@H]2OC([C@H](O)CON3C(=O)c4ccccc4C3=O)[C@H](O)[C@H]2O1 (stereo not given in full) | -0.437 | -0.0068 | -0.175 | 0.0685 | 0.335 | 0.166 | 0.0939 | 0.516 (inactive) | 0.169 | -0.374 | 0.318 | -0.702 (inactive) | -0.344 (inactive) | -0.425 (inactive) | -0.061 | 0.742 (inactive) | -0.0561 | 0.441 | 0.419 | 0.0434
OC[C@H]1O[C@H](C#Cc2ccccc2)C=C[C@@H]1O | -0.406 | -0.437 | -0.0732 | 0.325 | 0.322 | 0.0659 | 0.0463 | -0.999 (inactive) | 0.101 | 0.107 | 0.232 | 0.643 (inactive) | -1.33 (inactive) | -0.98 (inactive) | 0.233 | 0.897 (inactive) | -0.113 | 0.498 | 0.609 | -0.124
CO[C@@H]1[C@H](O)CO[C@H]1C=Cc1ccccc1 | -0.392 | -0.0641 | -0.0715 | 0.211 | 0.128 | 0.206 | 0.874 | -0.253 (inactive) | 0.228 | -0.283 | 0.524 | 0.335 (inactive) | -1.14 (inactive) | -0.376 (inactive) | 0.363 | 0.447 (inactive) | -0.0895 | 0.396 | 0.0872 | -0.0581
CCOC(=O)[C@H](CC(C)C)NC(=O)CCC1CC(OC(=O)NCc2ccc3c(c2)OCO3)CC2(CCCC(COC(=O)NCCOC)O2)O1 (stereo not given in full) | -0.412 | -0.224 | -0.0785 | 0.197 | 0.805 | -0.0383 | 1.07 | 0.619 (inactive) | 0.0301 | 0.0826 | 0.634 | 0.0162 (inactive) | 0.48 (inactive) | -0.958 (inactive) | 1.71 | -0.172 (inactive) | -0.205 | 0.474 | 0.793 | 0.0953
CC(C)(C)N1C(=O)[C@H]2[C@H]3[C@H](O)[C@H](O)CC(=NNC(=O)OCc4ccccc4)[C@H]3CC[C@H]2C1=O | -0.642 | 0.0714 | -0.0684 | 0.559 | 0.389 | 0.26 | 0.748 | -0.0034 (inactive) | -0.0777 | -0.169 | 1.3 | 0.272 (inactive) | -1.49 (inactive) | -0.391 (inactive) | 1.39 | 0.0955 (inactive) | -0.191 | 0.683 | 0.4 | -0.0051
O=C1[C@H]2[C@H]3[C@H](O)[C@H](O)CC(=NOCc4ccccc4)[C@H]3CC[C@H]2C(=O)N1C1CCCCC1 | -0.483 | 0.357 | -0.0934 | 0.412 | 0.691 | 0.195 | 1.03 | 0.111 (inactive) | 0.404 | -0.0645 | 0.542 | -0.577 (inactive) | -0.355 (inactive) | -0.858 (inactive) | 1.23 | 0.119 (inactive) | -0.162 | 0.423 | 1.14 | -0.0691
CC(CCN1CCCCc2nc(C)c(C)cc21)=NO[C@@H](C)c1cc(-c2c(C)cc(C)cc2C)no1 | -0.0105 | -0.454 | -0.232 | -0.33 | -1.93 | 0.0782 | -0.246 | -1.49 (inactive) | -0.689 | -0.134 | 0.0804 | -1.73 (inactive) | -10.2 (active) | -0.199 (inactive) | -0.745 | 0.486 (inactive) | -0.126 | -0.0547 | -1.55 | -0.343
C[C@H]1CC[C@H]2C(=O)O[C@H](CO)CN2[C@@H]1c1ccc(Br)cc1 | -0.334 | 0.544 | -0.166 | 0.051 | -0.288 | -0.102 | -0.238 | 1.11 (inactive) | -0.148 | 0.2 | 0.995 | -1.57 (inactive) | -16.2 (active) | -3.33 (inactive) | 0.139 | 1.88 (inactive) | -0.141 | 0.417 | -0.811 | -0.0738
CCN1C(=O)[C@H]2[C@H]3[C@H](O)[C@H](O)CC(=NO[C@H](C)c4cn([C@@H]5COC[C@H]5O)nn4)[C@@H]3CC[C@H]2C1=O | -0.258 | 0.307 | -0.0853 | 0.307 | 0.0679 | -0.455 | -0.14 | 0.225 (inactive) | 0.0423 | -0.238 | 0.489 | 0.415 (inactive) | 1.01 (inactive) | 1.36 (inactive) | 0.413 | 0.445 (inactive) | -0.129 | -0.127 | 0.0689 | -0.0678
